Drawing on PubChem BioAssay, this text covers z-score for 16 molecules.

Experiment [1] can be described thus: A549 cell viability effects, profiling panel, calcein-AM fluorescence, 48 h, basal (AID 1162). To be noted: higher = more signal.
Experiment [2] in a line: adipocyte viability effects, profiling panel, cell-based, 3T3-L1 adipocytes, calcein-AM fluorescence, 48 h, basal (AID 1163). To be noted: 3T3-L1 adipocytes viability, higher = more signal.
Experiment [3] in a line: HepG2 cell viability effects, profiling panel, calcein-AM fluorescence, 48 h, basal (AID 1164). The note with it: higher = more signal.
Experiment [4] can be described thus: MM1S cell viability effects, profiling panel, calcein-AM fluorescence, 48 h, basal (AID 1165).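 Also: viability of MM1S multiple myeloma cells under basal unstimulated conditions.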 The note with it: higher = more signal.
Experiment [5] is described as follows: basal RPMI8226 viability, no added stimulus, profiling panel, cell-based, calcein-AM fluorescence, 48 h, PK04 Diversity Set (AID 1166).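 Also: cells grown under basal conditions without added stimulus.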 The note with it: RPMI8226 myeloma viability, higher = more signal.
Experiment [6] is described as follows: basal HepG2 mitochondrial membrane potential changes, profiling panel, cell-based, JC-1 fluorescence, 24 h, 100 nL compound (AID 1167). The note with it: higher = more signal.
Experiment [7] is described as follows: basal 3T3-L1 adipocyte mitochondrial potential changes, profiling panel, cell-based, JC-1 fluorescence, 3T3-L1 adipocytes, 24 h, 100 nL compound (AID 1168). To be noted: JC-1 mitochondrial fluorescence, higher = more signal, called active from +8 up or from −8 down.
A short description of experiment [8]: basal RPMI8226 mitochondrial membrane potential changes, profiling panel, cell-based, JC-1 fluorescence, 24 h, 100 nL compound (AID 1169). To be noted: RPMI8226 myeloma, JC-1 mitochondrial potential fluorescence, higher = more signal.
Experiment [9] can be described thus: basal MM1S mitochondrial membrane potential changes, profiling panel, cell-based, JC-1 fluorescence, 24 h, 100 nL compound (AID 1170). To be noted: higher = more signal.
Experiment [10] in a line: A549 lung cancer cell viability effects, profiling panel, resazurin fluorescence, 24 h, PK04 Diversity Set (AID 1171). To be noted: higher = more signal, called active from +8 up or from −8 down.

Calls of active or inactive are those of the source.
Also: test concentration not given here.

With `COC(=O)c1c(CC[C@@H](CO)NC(=O)N[C@H](Cc2ccccc2)Cn2cc(-c3ccccc3N)nn2)oc(C(C)=O)c1C(=O)OC`, the z-score in [1] is 0.238; in experiment [2], 0.475; in [3], 0.169; in experiment [4], -0.0234; in experiment [5], 0.229; in experiment [6] it was -0.864. The z-score was -0.474 (inactive) in experiment [7], -0.415 in [8], 0.65 in [9] and -0.0935 (inactive) in experiment [10].
Turning to `O=C1C[C@@H](O)[C@@H](O)[C@@H]2[C@@H]3C(=O)N(c4cccc(Oc5ccccc5)c4)C(=O)[C@@H]3CC[C@@H]12`, the z-score was 0.494 in experiment [1]; -0.202 in experiment [2]; -0.323 in [3]; 0.309 in [4]; -0.0677 in experiment [5]; -0.0107 in experiment [6]. Moreover, the z-score in experiment [7] was 0.615 (inactive); in [8], 0.54; in experiment [9], 0.531; in experiment [10], -0.187 (inactive).
For `CCCC[C@@H]1C[C@H]1[C@@H](NS(=O)(=O)c1cccc2cccnc12)c1ccc(-c2ccccc2)cc1`, the z-score in experiment [1] is -1.11; in experiment [2], -1.08; in experiment [3] it was -0.0369; in experiment [4], 0.252; in [5] it was 0.0748; in experiment [6], -1.13. In addition, the z-score was -0.43 (inactive) in [7], -0.214 in experiment [8], -1.49 in experiment [9] and 0.239 (inactive) in experiment [10].
Consider `CC(C)[C@@H](OCc1ccccc1)[C@H](C)C=NO[C@H](C)c1cn([C@H](CO)Cc2ccccc2)nn1`, for which the z-score in [1] is -0.22; in experiment [2] it was 0.315; in experiment [3], 0.235; in experiment [4], -0.192; in experiment [5] it was 0.153; in experiment [6], -1.15. Also, the z-score is 0.629 (inactive) in experiment [7], 0.339 in experiment [8], 0.115 in [9] and -1.02 (inactive) in [10].
In the case of `O=C(NN=C1C[C@@H](O)[C@@H](O)[C@@H]2[C@@H]3C(=O)N(c4cccc(Oc5ccccc5)c4)C(=O)[C@@H]3CC[C@H]12)OCc1ccccc1`, the z-score is -0.207 in [1]; -0.205 in experiment [2]; -0.943 in experiment [3]; 0.693 in experiment [4]; -0.363 in experiment [5]; 0.559 in experiment [6]. Moreover, the z-score in experiment [7] is -1.15 (inactive); in experiment [8], 0.0901; in experiment [9], -0.0387; in [10], -0.103 (inactive).
For `COC(=O)[C@@H]1CC[C@H](C)[C@@H](c2ccc(C)cc2)N1C(=O)c1ccc(C=NOC[C@@H](O)COCc2ccco2)cc1`, the z-score was -0.181 in [1]; 0.346 in experiment [2]; -0.807 in [3]; -1.32 in experiment [4]; -1.46 in experiment [5]; -2.38 in experiment [6]. The z-score in experiment [7] is -0.747 (inactive); in experiment [8], 0.304; in experiment [9] it was -0.352; in experiment [10] it was -0.45 (inactive).
With `CN1C(=O)C2C=CC(C(O)c3ccc(I)cc3)N(NC(=O)OC(C)(C)C)C2C1=O` (stereo not given), the z-score in experiment [1] is -0.872; in [2], -0.692; in experiment [3], -1.28; in [4], -0.0342; in experiment [5], -0.297; in [6] it was -1.56. In addition, the z-score is -0.474 (inactive) in experiment [7], -0.698 in experiment [8], 0.804 in [9] and -0.312 (inactive) in experiment [10].
As for `CCOC(=O)[C@H](Cc1ccccc1)NC(=O)CCC1CC(OC(=O)NCc2ccc3c(c2)OCO3)CC2(CCCC(COC(=O)NCc3cccc(C(F)(F)F)c3)O2)O1` (stereo not given in full), the z-score in experiment [1] is 0.46; in experiment [2] it was 1.24; in [3], -0.526; in experiment [4], 0.706; in experiment [5] it was -2.18; in [6], 2.06. In addition, the z-score in [7] is -0.56 (inactive); in [8], 0.918; in experiment [9], -0.622; in experiment [10], -0.0224 (inactive).
For the molecule `CC(=O)OC[C@H]1O[C@H](CCON=C[C@@H](C)[C@H](OCc2ccccc2)C(C)C)C=C[C@@H]1OC(C)=O`, the z-score in experiment [1] is -0.606; in [2], -0.52; in [3], -0.737; in [4], -0.09; in experiment [5], -0.5; in experiment [6], -1.26. Besides, the z-score is -0.801 (inactive) in experiment [7], -0.0185 in experiment [8], 0.0314 in experiment [9] and 0.0793 (inactive) in [10].
Regarding `N#Cc1ccc(NN2C(C(O)c3cccc4ccccc34)C=CC3C(=O)N(c4ccccc4)C(=O)C32)cc1` (stereo not given), the z-score was -0.762 in experiment [1]; -0.506 in experiment [2]; 1.52 in experiment [3]; 0.0966 in experiment [4]; 0.224 in experiment [5]; -0.452 in experiment [6]. The z-score was 0.226 (inactive) in experiment [7], -0.312 in [8], -0.0109 in experiment [9] and 0.325 (inactive) in experiment [10].
With `COc1ccc(O[C@H]2C=C[C@@H](c3ccccc3)O[C@@H]2COC(=O)CCC(C)=NOC(C)CN2CCCCc3nc(C)c(C)cc32)cc1` (stereo not given in full), the z-score in experiment [1] is -0.294; in experiment [2], -0.471; in [3], 0.197; in [4] it was -1.35; in [5] it was -0.666; in experiment [6], 0.775. Further, the z-score in experiment [7] was -0.313 (inactive); in experiment [8], -0.508; in experiment [9], -0.903; in experiment [10], 1.61 (inactive).
Consider `CO[C@H]1COC(=O)[C@@H]2CCCN2C(=O)[C@@H](C)COC(=O)CC=C[C@@H]1C`, for which the z-score is 0.12 in experiment [1]; -0.142 in experiment [2]; -0.364 in experiment [3]; -0.122 in experiment [4]; 0.358 in experiment [5]; 0.00983 in [6]. In addition, the z-score in [7] was -0.418 (inactive); in [8], 0.604; in experiment [9], 0.0689; in experiment [10], 0.314 (inactive).
On to `CC(C)=NOCc1ccc(-c2cc(-c3ccccc3)no2)cc1`, for which the z-score in experiment [1] is 0.947; in experiment [2] it was 0.0379; in [3] it was 0.433; in experiment [4], 0.283; in [5], -1.14; in [6], -0.49. The z-score is -0.618 (inactive) in experiment [7], 0.825 in [8], -0.152 in experiment [9] and -0.589 (inactive) in experiment [10].
Regarding `CCOC(=O)C1=CCC(c2cc3ccccc3[nH]2)NC1` (stereo not given), the z-score was -0.35 in experiment [1]; -0.709 in experiment [2]; 1.08 in experiment [3]; 1.13 in experiment [4]; 0.255 in [5]; 0.4 in [6]. The z-score in experiment [7] is 1.17 (inactive); in experiment [8] it was -0.0143; in experiment [9], -1.26; in experiment [10] it was -0.412 (inactive).
Consider `CCCCCN1CC=CC23O[C@@H]4C=CCOC(=O)[C@@H]4[C@H]2C(=O)N(CCCCCCO)[C@@H]3C1=O` (stereo not given in full), for which the z-score was -0.262 in experiment [1]; -0.0159 in [2]; 0.63 in experiment [3]; 1.04 in [4]; -0.534 in experiment [5]; -0.429 in [6]. Further, the z-score in experiment [7] was -0.574 (inactive); in [8] it was -0.343; in experiment [9] it was -0.414; in experiment [10], 0.444 (inactive).
As for `Cc1cc2c(nc1C)CCCN2CC(O)CN1CCN(C)CC1` (stereo not given), the z-score in [1] was 0.306; in [2], 0.411; in [3], -1.09; in experiment [4], 0.241; in experiment [5], -0.342; in experiment [6], -0.601. Also, the z-score was -0.625 (inactive) in experiment [7], 0.142 in [8], 0.842 in [9] and -0.726 (inactive) in experiment [10].
